Laboratory results taken from PubChem BioAssay AID493098 (Sanford-Burnham Center for Chemical Genomics, 2011).
Hit rate of the full screen: of about 340,000 compounds, about 1,700 (0.5%) were called active.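 The calls were made as follows: active = compounds whose inhibition of the agonist-driven luminescence signal at 20 µM reaches about 50% (limit read from the data); inactive = the rest.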 What follows is part of a selection rich in actives, with near analogues and random picks from the rest.

target: C-C chemokine receptor type 6 (Homo sapiens) (UniProt P51684); test: blockers of CCL20-driven beta-arrestin recruitment to CCR6 – cell-based, CHO-K1, luminescence, uHTS, primary screen (AID 493098); conditions: CHO-K1 CCR6 PathHunter beta-arrestin, CCL20-stimulated, at 20 µM, active compounds read high;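 also: cells stimulated with CCL20 at 14 nM final; plate controls were DMSO with CCL20 for no effect and DMSO without agonist for full effect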
Sequence (P51684 whole entry, looked up): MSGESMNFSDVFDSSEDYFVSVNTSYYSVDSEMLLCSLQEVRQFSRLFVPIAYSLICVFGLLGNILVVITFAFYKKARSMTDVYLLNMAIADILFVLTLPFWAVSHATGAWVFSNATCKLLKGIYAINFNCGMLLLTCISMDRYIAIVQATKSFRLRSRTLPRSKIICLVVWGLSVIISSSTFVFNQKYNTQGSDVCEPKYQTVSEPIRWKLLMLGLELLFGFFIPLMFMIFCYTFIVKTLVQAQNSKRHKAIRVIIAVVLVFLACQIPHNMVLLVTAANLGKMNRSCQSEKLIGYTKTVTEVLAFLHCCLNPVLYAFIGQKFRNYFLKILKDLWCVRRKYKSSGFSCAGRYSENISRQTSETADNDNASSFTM

Question: `Cc1cc(C)nc(SCc2ccccc2C#N)n1` was tested. Which inhibition did it give?
Answer: The inhibition was -11.7% (inactive).

Question: For `Cc1ccc(Oc2ccc3c(c2)C(=O)N(c2cccc4cccnc24)C3=O)cc1`, which inhibition is on record?
Answer: The inhibition was 8.43% (inactive).

Question: How did the inhibition turn out when `c1nc(COc2nsnc2N2CCOCC2)cs1` was run?
Answer: Its inhibition is -2.16% (inactive).

Question: How did the inhibition turn out when `Cc1cc(Cl)nc(NC(=O)Nc2cccc(Cl)c2)n1` was run?
Answer: The inhibition was 16% (inactive).

Question: Which inhibition does the source give for `COc1ccc(C(C#N)(CC(=O)O)c2cnccn2)cc1OC` (configuration not stated) here?
Answer: The inhibition was 14.6% (inactive).

Question: With `CSc1nnc(NC(=O)c2nc(S(=O)(=O)Cc3ccc(C)cc3)ncc2Cl)s1` as the compound, how does the inhibition read?
Answer: The inhibition was -1.49% (inactive).

Question: With `CCC(=O)Nc1nc(C)c(C(=O)Nc2cccc(Cl)c2)s1` as the compound, how does the inhibition read?
Answer: Its inhibition is 5.65% (inactive).

Question: How did the inhibition turn out when `CCn1c(SCC(=O)N/N=C/c2ccncc2)nc2ccccc21` was run?
Answer: Its inhibition is 10.1% (inactive).

Question: `O=C(CCC1CCN(C(=O)c2cccc(Cl)c2F)CC1)Nc1ccccc1` was tested. Which inhibition did it give?
Answer: The inhibition was 20.2% (inactive).

Question: With `CCc1nnc(NC(=O)C2CCN(C(=O)c3ccccc3C)CC2)s1` as the compound, how does the inhibition read?
Answer: Its inhibition is 1.37% (inactive).

Question: Which inhibition does the source give for `CN(CCc1ccccn1)C(=O)c1ccc(OC2CCN(CCc3ccccc3)CC2)cc1` here?
Answer: The inhibition was 13.6% (inactive).

Question: With `COc1ccc(-c2csc(Cc3nc(O)cs3)n2)cc1` as the compound, how does the inhibition read?
Answer: The inhibition was 68.3% (active).

Question: Which inhibition does the source give for `COc1ccc2c(c1)c(=Cc1ccc(N(C)C)cc1)c1cc(-c3ccccc3)[n+](C)n12` here?
Answer: The inhibition was 67.2% (active).

Question: `Cc1nc(C)c(-c2nnc(-c3cccc(S(=O)(=O)N(C)C)c3)o2)cc1C(=O)NN` was tested. Which inhibition did it give?
Answer: Its inhibition is 8.51% (inactive).

Question: With `CC(OC(=O)CN1C(=O)c2ccccc2C1=O)C(=O)c1ccccc1` (configuration not stated) as the compound, how does the inhibition read?
Answer: The inhibition was 6.02% (inactive).

Question: With `CCn1nc(C)c(CN2CCN(Cc3ccc(OC)c(C)c3C)C(CCO)C2)c1C` (configuration not stated) as the compound, how does the inhibition read?
Answer: The inhibition was 5.51% (inactive).

Question: How did the inhibition turn out when `CC(NC(=O)c1ccccc1)C(=O)Nc1ccccc1` (configuration not stated) was run?
Answer: The inhibition was -0.64% (inactive).

Question: Which inhibition does the source give for `CC(=NNC(=S)N1CCCCCC1)c1ccccn1` here?
Answer: The inhibition was 21.3% (inactive).

Question: For `CC(=O)N(C1=C(Cl)C(=O)c2ccccc2C1=O)c1ccc(C(=O)O)cc1`, which inhibition is on record?
Answer: Its inhibition is 11.9% (inactive).

Question: How did the inhibition turn out when `O=[N+]([O-])c1cc(Br)c(O)c(/C=N/Nc2nc3ccccc3s2)c1` was run?
Answer: Its inhibition is 54.2% (active).

Question: `CC(C)(C)CN1CCNC(=O)C1CC(=O)NC1Cc2ccccc2C1` (configuration not stated) was tested. Which inhibition did it give?
Answer: The inhibition was -8.22% (inactive).

Question: With `O=C(NC(Nc1nc2ccc([N+](=O)[O-])cc2s1)(C(F)(F)F)C(F)(F)F)c1ccccc1` as the compound, how does the inhibition read?
Answer: Its inhibition is 34.6% (inactive).

Question: With `Cc1ccc2c(C)c(C(=O)N3CCC(N4CCC(C(=O)NC5CC5)CC4)CC3)oc2c1` as the compound, how does the inhibition read?
Answer: Its inhibition is 1.71% (inactive).

Question: `O=C1Nc2ccc(Br)cc2/C1=N/N=C/C1=C(N2CCOCC2)C(=C\c2ccccc2)/CC1` was tested. Which inhibition did it give?
Answer: Its inhibition is 55.1% (active).

Question: For `COC(=O)C1=C(C)N(C)C(C)=C(C(=O)OC)C1c1cccc(Br)c1`, which inhibition is on record?
Answer: The inhibition was 36.4% (inactive).

Question: `O=C(CC1OC(=O)c2ccccc21)NC1CCCCC1` (configuration not stated) was tested. Which inhibition did it give?
Answer: The inhibition was 19.9% (inactive).

Question: How did the inhibition turn out when `COc1ccc(C2C(C(C)=O)=C(O)C(=O)N2c2nccs2)cc1` (configuration not stated) was run?
Answer: Its inhibition is 22.9% (inactive).

Question: Which inhibition does the source give for `CCOc1ccccc1NC(=O)COc1ccc(S(=O)(=O)N2CCCC2)cc1` here?
Answer: The inhibition was 17.1% (inactive).

Question: With `CN(C)CCn1c2c(c(SCC(=O)NCc3ccccc3)nc1=O)CCC2` as the compound, how does the inhibition read?
Answer: The inhibition was 8.36% (inactive).

Question: For `Cc1cc(Cl)c(S(=O)(=O)NCc2cccnc2)cc1OCC(N)=O`, which inhibition is on record?
Answer: Its inhibition is -11.7% (inactive).

Question: With `Cc1ccc(C)c(NC(=O)c2ccc3nccnc3c2)c1` as the compound, how does the inhibition read?
Answer: Its inhibition is -3.74% (inactive).

Question: `O=C(N/N=C/c1cc(Br)c(O)c([N+](=O)[O-])c1)C(O)(c1ccccc1)c1ccccc1` was tested. Which inhibition did it give?
Answer: The inhibition was 33.5% (inactive).

Question: For `Cc1c(NC(=O)CSc2cccc3cccnc23)c(=O)n(-c2ccccc2)n1C`, which inhibition is on record?
Answer: The inhibition was 59.7% (active).

Question: For `Cc1cccc(N2C(=O)CC(SC(N)=Nc3ccccc3)C2=O)c1` (configuration not stated), which inhibition is on record?
Answer: Its inhibition is 5.48% (inactive).

Question: For `O=S(=O)(Nc1ncccn1)c1ccc(NS(=O)(=O)c2cccc(Cl)c2Cl)cc1`, which inhibition is on record?
Answer: The inhibition was 9.31% (inactive).

Question: `COC(=O)c1ccc(NC(=S)NN2CCOCC2)cc1` was tested. Which inhibition did it give?
Answer: Its inhibition is 1.46% (inactive).

Question: How did the inhibition turn out when `COC(=O)Cc1c(-c2[nH]c3ccccc3c2CC(=O)OC)[nH]c2ccccc12` was run?
Answer: Its inhibition is 85.9% (active).

Question: `Cc1ccc(-n2ncc3c(Nc4cccc(C(=O)O)c4)ncnc32)cc1` was tested. Which inhibition did it give?
Answer: The inhibition was 9.65% (inactive).

Question: Which inhibition does the source give for `CN(/N=C/c1ccccc1)C(=S)c1ccccc1` here?
Answer: Its inhibition is 23.9% (inactive).

Question: Which inhibition does the source give for `N#CCCn1cnc2ccccc21` here?
Answer: The inhibition was 8.21% (inactive).

Question: For `CN1C=CC=C/C1=C1\SC(=S)N(Cc2ccccc2)C1=O`, which inhibition is on record?
Answer: Its inhibition is 25.3% (inactive).

Question: `O=C1/C(=C\c2ccc([N+](=O)[O-])cc2)CS(=O)(=O)C/C1=C/c1ccc([N+](=O)[O-])cc1` was tested. Which inhibition did it give?
Answer: The inhibition was 102% (active).

Question: `O=S(=O)(c1ccc(NC(=S)NN=C(C2CC2)C2CC2)cc1)N1CCOCC1` was tested. Which inhibition did it give?
Answer: Its inhibition is 15.7% (inactive).

Question: Which inhibition does the source give for `CCC(CC)c1nnc(NC(=O)C2=COCCO2)s1` here?
Answer: The inhibition was -8.69% (inactive).

Question: Which inhibition does the source give for `O=C(Nc1ccccc1Cl)/C(Cl)=C(\Cl)S(=O)c1ccccc1` (configuration not stated) here?
Answer: Its inhibition is 95.1% (active).

Question: Which inhibition does the source give for `S=C(NCCc1ccccc1)NCC1CCCO1` (configuration not stated) here?
Answer: Its inhibition is 8.39% (inactive).

Question: With `Nc1nnnn1/N=C/c1cc([N+](=O)[O-])ccc1O` as the compound, how does the inhibition read?
Answer: The inhibition was 23.1% (inactive).

Question: How did the inhibition turn out when `OCCNc1nc(Nc2ccc(Cl)c(Cl)c2)nc2ccccc12` was run?
Answer: The inhibition was -13.9% (inactive).

Question: For `CCOC(=O)c1cnc(Nc2nc3ccccc3o2)nc1CSC(=S)N1CCCCC1`, which inhibition is on record?
Answer: The inhibition was 66.8% (active).

Question: For `Cc1c(O)c(C)c2c(c1O)C(=O)C[C@@H](c1ccccc1)O2`, which inhibition is on record?
Answer: The inhibition was 14.4% (inactive).

Question: Which inhibition does the source give for `Nc1ccccc1SC(C[N+](=O)[O-])c1ccccc1` (configuration not stated) here?
Answer: Its inhibition is 62.7% (active).

Question: How did the inhibition turn out when `CC1CN(C(=O)COC(=O)c2cccc(NS(=O)(=O)c3ccccc3)c2)CC(C)O1` (configuration not stated) was run?
Answer: Its inhibition is -4.23% (inactive).

Question: `Cc1nc2nc(SCC(=O)Nc3cccc(F)c3)[nH]c2cc1Br` was tested. Which inhibition did it give?
Answer: Its inhibition is -8.14% (inactive).

Question: For `Cc1ccc2c(c1)C1C[N+](C)(CC(=O)c3ccccc3)CCC1N2C(=O)c1ccccc1Cl` (configuration not stated), which inhibition is on record?
Answer: The inhibition was 7.95% (inactive).

Question: How did the inhibition turn out when `COc1ccc(F)cc1C(=O)COC(=O)c1n[nH]c(=O)c2ccccc12` was run?
Answer: Its inhibition is 24.8% (inactive).

Question: For `CN1CCN(/N=C2/C(=O)Nc3ccc([N+](=O)[O-])cc32)CC1`, which inhibition is on record?
Answer: The inhibition was 7.16% (inactive).

Question: How did the inhibition turn out when `O=[N+]([O-])c1ccc(N=NNc2ccc([N+](=O)[O-])cc2)cc1` was run?
Answer: The inhibition was 58.2% (active).

Question: `O=[N+]([O-])c1ccc(O)c(/C=N/Nc2ccccc2[N+](=O)[O-])c1` was tested. Which inhibition did it give?
Answer: The inhibition was 55.9% (active).

Question: With `NS(=O)(=O)c1ccc(NC(=S)NNC(=O)c2cccs2)cc1` as the compound, how does the inhibition read?
Answer: Its inhibition is 31.7% (inactive).

Question: How did the inhibition turn out when `CNC(=S)Nc1ccc([N+](=O)[O-])cc1` was run?
Answer: Its inhibition is 7.58% (inactive).

Question: How did the inhibition turn out when `O=[N+]([O-])c1ccc(C=NN=Cc2ccc([N+](=O)[O-])cc2)cc1` was run?
Answer: The inhibition was 9.6% (inactive).

Question: `Cc1ccc2oc(=O)c3cnn(CC(=O)N(Cc4ccco4)C4CCCCC4)c3c2c1` was tested. Which inhibition did it give?
Answer: The inhibition was 20.4% (inactive).
